Several values for one entry are separate records, joined by “and”; a condition that tells them apart may be missing. Equal values may be shown once.
Legend:
[1] = biological target: T1, Serine/threonine-protein kinase D2 (Homo sapiens) (UniProt Q9BZL6); conditions: at 1 µM;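 further: mean value of PRKD2 inhibition, from the GSK PKIS screening panel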
T1 sequence (whole entry): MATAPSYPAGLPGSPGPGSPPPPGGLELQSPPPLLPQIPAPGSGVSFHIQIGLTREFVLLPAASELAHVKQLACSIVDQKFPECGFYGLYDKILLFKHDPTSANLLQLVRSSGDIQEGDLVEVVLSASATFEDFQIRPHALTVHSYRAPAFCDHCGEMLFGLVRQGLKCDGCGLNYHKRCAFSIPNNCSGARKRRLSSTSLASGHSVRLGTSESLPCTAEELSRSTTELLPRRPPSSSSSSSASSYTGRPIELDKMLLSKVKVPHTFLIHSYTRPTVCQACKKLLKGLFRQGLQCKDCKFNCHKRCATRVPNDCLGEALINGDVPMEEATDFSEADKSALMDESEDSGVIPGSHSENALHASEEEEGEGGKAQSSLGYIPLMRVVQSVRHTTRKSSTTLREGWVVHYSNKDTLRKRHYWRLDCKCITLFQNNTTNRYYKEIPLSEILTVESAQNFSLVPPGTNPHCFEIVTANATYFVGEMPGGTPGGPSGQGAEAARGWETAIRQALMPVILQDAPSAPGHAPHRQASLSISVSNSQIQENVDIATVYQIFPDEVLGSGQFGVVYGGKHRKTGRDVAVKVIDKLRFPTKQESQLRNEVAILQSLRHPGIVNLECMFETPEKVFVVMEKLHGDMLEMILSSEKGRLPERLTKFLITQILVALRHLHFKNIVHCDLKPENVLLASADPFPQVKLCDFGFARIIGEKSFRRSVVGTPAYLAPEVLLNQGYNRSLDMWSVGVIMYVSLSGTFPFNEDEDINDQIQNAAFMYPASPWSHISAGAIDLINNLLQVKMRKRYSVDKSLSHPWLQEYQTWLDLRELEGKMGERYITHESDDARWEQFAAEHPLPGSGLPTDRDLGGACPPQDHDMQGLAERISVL

[2] = biological target: T2, Serine/threonine-protein kinase D3 (Homo sapiens) (UniProt O94806); conditions: at 0.1 µM
T2 sequence (whole entry): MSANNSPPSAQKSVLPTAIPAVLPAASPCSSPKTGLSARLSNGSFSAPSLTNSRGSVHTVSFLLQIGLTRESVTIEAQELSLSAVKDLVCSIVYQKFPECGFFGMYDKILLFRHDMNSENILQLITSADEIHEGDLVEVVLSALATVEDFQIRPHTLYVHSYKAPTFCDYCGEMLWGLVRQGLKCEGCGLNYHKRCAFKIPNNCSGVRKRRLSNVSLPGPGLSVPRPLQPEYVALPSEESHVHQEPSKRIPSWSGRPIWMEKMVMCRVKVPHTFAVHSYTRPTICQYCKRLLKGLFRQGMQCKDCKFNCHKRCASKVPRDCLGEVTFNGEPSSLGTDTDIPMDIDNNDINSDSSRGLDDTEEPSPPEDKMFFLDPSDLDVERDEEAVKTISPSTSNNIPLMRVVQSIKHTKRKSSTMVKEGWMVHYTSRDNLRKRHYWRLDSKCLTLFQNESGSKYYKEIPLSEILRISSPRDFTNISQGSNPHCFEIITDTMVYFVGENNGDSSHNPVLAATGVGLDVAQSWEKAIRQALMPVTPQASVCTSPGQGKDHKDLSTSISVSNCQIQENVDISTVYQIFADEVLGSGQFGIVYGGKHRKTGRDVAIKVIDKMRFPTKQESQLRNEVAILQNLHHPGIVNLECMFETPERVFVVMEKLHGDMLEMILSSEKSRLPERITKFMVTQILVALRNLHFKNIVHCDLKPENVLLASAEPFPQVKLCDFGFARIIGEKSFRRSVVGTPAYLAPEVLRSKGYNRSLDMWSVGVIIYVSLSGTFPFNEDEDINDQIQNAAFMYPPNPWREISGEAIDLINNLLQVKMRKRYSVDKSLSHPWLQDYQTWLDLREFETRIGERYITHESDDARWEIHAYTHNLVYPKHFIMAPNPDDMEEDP

[3] = biological target: T2, Serine/threonine-protein kinase D3 (Homo sapiens); conditions: at 1 µM
[4] = biological target: T3, cGMP-dependent protein kinase 1 (Homo sapiens) (UniProt Q13976); conditions: at 0.1 µM
T3 sequence (whole entry): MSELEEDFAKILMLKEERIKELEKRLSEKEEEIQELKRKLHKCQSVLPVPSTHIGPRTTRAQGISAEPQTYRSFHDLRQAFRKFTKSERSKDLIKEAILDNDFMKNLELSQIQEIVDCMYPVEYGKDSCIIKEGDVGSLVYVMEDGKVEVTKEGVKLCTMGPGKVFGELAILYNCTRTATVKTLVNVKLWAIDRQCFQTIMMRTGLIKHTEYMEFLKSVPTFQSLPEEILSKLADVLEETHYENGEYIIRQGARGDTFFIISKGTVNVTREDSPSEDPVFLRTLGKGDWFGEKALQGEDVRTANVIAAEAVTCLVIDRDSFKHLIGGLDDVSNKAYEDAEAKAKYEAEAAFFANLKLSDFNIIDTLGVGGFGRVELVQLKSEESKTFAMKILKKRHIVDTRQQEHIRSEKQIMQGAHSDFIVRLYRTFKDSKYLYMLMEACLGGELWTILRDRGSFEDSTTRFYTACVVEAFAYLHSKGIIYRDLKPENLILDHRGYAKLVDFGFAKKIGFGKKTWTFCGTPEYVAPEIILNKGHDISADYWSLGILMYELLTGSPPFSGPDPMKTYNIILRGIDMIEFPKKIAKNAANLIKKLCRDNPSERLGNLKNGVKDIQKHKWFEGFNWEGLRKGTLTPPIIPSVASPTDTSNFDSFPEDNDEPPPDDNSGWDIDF

[5] = biological target: T3, cGMP-dependent protein kinase 1 (Homo sapiens); conditions: at 1 µM
[6] = biological target: T4, cGMP-dependent protein kinase 2 (Homo sapiens) (UniProt Q13237); conditions: at 0.1 µM
T4 sequence (whole entry): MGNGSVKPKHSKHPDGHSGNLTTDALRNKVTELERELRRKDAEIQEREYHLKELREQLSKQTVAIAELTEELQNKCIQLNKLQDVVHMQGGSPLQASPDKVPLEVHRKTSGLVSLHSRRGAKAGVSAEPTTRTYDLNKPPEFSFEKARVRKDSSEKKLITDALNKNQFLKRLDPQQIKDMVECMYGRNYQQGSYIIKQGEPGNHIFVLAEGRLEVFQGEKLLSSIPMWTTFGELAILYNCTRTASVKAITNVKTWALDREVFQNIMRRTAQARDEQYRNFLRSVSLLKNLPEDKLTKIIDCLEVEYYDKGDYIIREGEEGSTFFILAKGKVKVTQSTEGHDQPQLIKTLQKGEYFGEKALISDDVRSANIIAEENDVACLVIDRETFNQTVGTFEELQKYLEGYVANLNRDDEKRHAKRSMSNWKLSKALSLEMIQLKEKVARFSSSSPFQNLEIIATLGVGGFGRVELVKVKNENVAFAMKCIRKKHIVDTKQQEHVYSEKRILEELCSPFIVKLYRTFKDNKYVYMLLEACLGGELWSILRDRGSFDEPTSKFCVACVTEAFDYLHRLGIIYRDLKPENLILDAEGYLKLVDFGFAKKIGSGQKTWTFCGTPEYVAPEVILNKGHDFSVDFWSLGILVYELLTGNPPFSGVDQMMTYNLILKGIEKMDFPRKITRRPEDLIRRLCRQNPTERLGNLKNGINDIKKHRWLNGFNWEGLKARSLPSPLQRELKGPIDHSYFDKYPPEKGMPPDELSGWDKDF

[7] = biological target: T4, cGMP-dependent protein kinase 2 (Homo sapiens); conditions: at 1 µM
[8] = biological target: T5, cAMP-dependent protein kinase catalytic subunit PRKX (Homo sapiens) (UniProt P51817); conditions: at 0.1 µM
T5 sequence (whole entry): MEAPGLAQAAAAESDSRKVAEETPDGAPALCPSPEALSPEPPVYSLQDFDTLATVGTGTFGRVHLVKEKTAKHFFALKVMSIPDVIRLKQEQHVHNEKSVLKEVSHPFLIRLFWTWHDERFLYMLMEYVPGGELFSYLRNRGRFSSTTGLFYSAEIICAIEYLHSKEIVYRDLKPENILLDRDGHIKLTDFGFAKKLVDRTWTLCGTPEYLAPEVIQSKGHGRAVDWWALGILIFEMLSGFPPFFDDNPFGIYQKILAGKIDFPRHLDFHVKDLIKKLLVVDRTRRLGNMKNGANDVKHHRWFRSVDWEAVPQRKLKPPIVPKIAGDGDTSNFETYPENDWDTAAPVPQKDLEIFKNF

[9] = biological target: T5, cAMP-dependent protein kinase catalytic subunit PRKX (Homo sapiens); conditions: at 1 µM
[10] = biological target: Rho-associated protein kinase 1 (Homo sapiens) (UniProt Q13464); conditions: at 0.1 µM
[11] = biological target: Rho-associated protein kinase 1 (Homo sapiens) (UniProt Q13464); conditions: at 1 µM
[12] = biological target: Rho-associated protein kinase 2 (Homo sapiens) (UniProt O75116); conditions: at 0.1 µM
[13] = biological target: Rho-associated protein kinase 2 (Homo sapiens) (UniProt O75116); conditions: at 1 µM
[14] = biological target: Ribosomal protein S6 kinase alpha-1 (Homo sapiens) (UniProt Q15418); conditions: at 0.1 µM
[15] = biological target: Ribosomal protein S6 kinase alpha-1 (Homo sapiens) (UniProt Q15418); conditions: at 1 µM
[16] = biological target: Ribosomal protein S6 kinase alpha-3 (Homo sapiens) (UniProt P51812); conditions: at 0.1 µM
[17] = biological target: Ribosomal protein S6 kinase alpha-3 (Homo sapiens) (UniProt P51812); conditions: at 1 µM
[18] = biological target: Ribosomal protein S6 kinase alpha-2 (Homo sapiens) (UniProt Q15349); conditions: at 0.1 µM
[19] = biological target: Ribosomal protein S6 kinase alpha-2 (Homo sapiens) (UniProt Q15349); conditions: at 1 µM
[20] = biological target: Ribosomal protein S6 kinase alpha-6 (Homo sapiens) (UniProt Q9UK32); conditions: at 0.1 µM;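 further: reported value is the mean inhibition of RSK4, from the GSK PKIS kinase inhibitor screen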
Ribosomal protein S6 kinase alpha-6 (Homo sapiens), sequence (Q9UK32 whole entry): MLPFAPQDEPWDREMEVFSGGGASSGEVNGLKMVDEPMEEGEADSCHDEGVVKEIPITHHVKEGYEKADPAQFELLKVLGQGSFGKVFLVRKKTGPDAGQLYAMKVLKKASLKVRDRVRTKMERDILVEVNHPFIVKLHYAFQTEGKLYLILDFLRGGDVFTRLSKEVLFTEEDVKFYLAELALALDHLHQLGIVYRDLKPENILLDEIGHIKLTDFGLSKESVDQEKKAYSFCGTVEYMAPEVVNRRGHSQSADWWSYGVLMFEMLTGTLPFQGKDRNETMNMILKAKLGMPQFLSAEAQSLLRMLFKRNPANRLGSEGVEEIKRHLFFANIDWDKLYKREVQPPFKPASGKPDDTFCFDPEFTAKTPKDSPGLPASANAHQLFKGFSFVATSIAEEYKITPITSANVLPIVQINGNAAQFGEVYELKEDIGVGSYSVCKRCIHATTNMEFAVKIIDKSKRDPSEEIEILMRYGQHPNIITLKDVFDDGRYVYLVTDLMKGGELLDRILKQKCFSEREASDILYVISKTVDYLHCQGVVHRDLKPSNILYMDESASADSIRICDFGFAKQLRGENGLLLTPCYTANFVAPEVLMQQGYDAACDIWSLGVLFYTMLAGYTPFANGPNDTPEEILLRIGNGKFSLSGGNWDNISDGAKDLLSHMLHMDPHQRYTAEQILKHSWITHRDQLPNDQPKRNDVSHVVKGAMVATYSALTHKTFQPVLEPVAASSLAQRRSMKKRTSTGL

Ribosomal protein S6 kinase alpha-3 (Homo sapiens), sequence (P51812 whole entry): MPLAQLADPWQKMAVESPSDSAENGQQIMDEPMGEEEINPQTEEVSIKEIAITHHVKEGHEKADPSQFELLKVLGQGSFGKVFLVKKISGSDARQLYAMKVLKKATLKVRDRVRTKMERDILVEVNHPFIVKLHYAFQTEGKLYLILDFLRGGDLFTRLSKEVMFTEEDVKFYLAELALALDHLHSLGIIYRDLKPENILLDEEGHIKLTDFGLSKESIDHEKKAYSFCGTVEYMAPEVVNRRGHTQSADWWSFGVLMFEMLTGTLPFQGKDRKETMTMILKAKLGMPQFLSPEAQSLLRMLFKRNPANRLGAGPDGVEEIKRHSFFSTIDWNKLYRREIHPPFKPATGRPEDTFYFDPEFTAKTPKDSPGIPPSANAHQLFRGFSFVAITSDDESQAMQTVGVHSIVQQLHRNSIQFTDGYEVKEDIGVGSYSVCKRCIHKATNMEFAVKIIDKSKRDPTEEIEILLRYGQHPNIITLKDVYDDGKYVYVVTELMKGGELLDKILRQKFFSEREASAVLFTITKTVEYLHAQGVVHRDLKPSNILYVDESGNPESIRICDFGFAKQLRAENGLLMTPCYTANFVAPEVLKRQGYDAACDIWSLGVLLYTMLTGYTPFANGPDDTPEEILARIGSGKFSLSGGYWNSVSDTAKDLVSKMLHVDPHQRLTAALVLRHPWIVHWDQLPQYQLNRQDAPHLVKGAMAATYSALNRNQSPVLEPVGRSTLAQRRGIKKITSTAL
Rho-associated protein kinase 2 (Homo sapiens), sequence (O75116 whole entry, looked up): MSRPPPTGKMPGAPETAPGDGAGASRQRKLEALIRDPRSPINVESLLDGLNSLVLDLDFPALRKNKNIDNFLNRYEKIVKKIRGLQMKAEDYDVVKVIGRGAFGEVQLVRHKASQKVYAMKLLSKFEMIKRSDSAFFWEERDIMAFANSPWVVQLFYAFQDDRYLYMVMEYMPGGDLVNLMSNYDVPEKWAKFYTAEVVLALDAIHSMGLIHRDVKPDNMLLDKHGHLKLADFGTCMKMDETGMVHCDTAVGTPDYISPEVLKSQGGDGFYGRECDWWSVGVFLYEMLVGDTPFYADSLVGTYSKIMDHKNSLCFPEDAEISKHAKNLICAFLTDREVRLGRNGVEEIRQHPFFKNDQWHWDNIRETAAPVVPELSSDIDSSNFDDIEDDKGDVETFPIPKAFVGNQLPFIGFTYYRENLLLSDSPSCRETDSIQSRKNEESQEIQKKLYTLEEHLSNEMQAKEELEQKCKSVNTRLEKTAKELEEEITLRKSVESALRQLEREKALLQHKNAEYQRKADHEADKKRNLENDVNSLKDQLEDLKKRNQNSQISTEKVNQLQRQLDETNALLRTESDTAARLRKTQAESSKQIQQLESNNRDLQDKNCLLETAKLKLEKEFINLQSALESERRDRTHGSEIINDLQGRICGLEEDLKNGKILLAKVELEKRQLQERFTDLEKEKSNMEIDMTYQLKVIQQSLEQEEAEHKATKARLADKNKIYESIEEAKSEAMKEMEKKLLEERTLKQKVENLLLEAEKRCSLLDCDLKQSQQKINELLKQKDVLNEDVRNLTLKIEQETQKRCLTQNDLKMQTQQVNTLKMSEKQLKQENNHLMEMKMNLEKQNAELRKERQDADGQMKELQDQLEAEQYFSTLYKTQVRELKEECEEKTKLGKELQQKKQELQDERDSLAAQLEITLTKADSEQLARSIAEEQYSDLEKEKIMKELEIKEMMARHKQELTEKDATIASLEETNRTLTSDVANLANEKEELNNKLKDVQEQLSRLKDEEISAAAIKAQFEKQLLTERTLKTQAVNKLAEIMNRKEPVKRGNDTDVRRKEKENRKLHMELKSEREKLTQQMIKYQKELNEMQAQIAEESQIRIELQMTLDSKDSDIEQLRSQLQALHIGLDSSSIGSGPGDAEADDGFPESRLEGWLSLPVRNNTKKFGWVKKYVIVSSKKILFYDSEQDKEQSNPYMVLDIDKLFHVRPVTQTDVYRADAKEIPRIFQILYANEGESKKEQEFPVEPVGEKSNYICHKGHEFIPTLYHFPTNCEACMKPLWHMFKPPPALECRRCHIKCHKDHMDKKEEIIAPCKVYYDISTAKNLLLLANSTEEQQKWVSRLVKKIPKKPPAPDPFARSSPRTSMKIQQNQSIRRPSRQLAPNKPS
Rho-associated protein kinase 1 (Homo sapiens), sequence (Q13464 2-1354 limits assumed): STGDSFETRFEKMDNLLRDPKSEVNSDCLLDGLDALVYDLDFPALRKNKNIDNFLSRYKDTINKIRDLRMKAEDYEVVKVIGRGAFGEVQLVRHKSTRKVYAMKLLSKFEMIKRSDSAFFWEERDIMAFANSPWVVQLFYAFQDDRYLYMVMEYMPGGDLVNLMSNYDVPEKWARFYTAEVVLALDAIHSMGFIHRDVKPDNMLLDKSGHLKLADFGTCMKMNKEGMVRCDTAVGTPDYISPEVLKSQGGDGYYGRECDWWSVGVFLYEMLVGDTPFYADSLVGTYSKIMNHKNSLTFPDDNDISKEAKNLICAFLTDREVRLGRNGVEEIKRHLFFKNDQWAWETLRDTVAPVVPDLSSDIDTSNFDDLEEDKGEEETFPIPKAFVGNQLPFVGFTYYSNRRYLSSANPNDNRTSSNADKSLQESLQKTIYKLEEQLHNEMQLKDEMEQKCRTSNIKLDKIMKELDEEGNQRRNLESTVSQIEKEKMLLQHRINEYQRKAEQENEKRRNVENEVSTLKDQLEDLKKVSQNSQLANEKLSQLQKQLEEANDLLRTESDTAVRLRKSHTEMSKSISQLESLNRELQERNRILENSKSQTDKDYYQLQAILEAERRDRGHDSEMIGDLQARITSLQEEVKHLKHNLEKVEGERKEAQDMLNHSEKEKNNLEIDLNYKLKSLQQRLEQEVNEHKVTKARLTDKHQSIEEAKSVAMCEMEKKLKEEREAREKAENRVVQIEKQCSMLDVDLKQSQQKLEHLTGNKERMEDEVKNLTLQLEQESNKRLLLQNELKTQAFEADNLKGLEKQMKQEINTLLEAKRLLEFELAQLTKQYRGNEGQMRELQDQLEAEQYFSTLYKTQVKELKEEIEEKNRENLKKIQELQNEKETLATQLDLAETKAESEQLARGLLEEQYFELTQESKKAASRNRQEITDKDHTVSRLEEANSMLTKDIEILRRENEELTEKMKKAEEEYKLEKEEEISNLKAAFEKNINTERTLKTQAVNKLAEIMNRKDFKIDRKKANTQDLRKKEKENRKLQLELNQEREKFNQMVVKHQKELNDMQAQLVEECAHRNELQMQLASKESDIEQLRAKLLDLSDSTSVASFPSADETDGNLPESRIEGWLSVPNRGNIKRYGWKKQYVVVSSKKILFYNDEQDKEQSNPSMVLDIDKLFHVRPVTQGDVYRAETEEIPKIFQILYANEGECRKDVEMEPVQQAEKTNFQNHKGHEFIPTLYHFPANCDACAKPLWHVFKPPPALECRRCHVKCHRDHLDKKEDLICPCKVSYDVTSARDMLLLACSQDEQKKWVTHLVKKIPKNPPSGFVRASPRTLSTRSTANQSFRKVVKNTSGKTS
Ribosomal protein S6 kinase alpha-1 (Homo sapiens), sequence (Q15418 whole entry): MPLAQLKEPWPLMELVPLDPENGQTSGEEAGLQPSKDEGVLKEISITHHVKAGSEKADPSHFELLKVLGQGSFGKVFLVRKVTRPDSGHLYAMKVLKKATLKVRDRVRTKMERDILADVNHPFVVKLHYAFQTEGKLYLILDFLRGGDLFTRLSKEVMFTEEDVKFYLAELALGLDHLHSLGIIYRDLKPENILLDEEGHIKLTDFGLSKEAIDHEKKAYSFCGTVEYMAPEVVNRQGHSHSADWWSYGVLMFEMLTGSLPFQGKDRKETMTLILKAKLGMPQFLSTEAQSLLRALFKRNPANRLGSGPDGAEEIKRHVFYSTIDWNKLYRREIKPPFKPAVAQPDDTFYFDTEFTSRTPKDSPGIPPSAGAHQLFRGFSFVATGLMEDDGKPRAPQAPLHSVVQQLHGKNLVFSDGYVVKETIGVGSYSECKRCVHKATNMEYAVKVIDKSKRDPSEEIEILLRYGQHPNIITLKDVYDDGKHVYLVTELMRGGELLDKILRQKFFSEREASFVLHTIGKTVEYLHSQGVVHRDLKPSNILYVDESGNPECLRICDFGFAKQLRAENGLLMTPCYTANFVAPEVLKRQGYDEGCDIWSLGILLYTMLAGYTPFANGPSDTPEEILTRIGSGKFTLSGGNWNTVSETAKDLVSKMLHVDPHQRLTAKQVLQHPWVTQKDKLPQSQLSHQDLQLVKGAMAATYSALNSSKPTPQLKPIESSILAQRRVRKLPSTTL

Structure (SMILES) | inhibition [1] | inhibition [2] | inhibition [3] | inhibition [4] | inhibition [5] | inhibition [6] | inhibition [7] | inhibition [8] | inhibition [9] | inhibition [10] | inhibition [11] | inhibition [12] | inhibition [13] | inhibition [14] | inhibition [15] | inhibition [16] | inhibition [17] | inhibition [18] | inhibition [19] | inhibition [20]
O=C(O[C@H]1CN[C@H](C#Cc2cc3ncnc(Nc4ccc(OCc5cccc(F)c5)c(Cl)c4)c3s2)C1)N1CCOCC1 | 6.01% | 6.55% | 6.45% | 3.08% | 7.14% | 3.07% | 4.91% | 3.17% | 6.34% | 0.81% | 1.71% | 4.15% | 8.38% | 1.45% | 6.91% | 1.55% | 5.86% | 2.72% | 3.4% | 2.22%
CC1(C)CC(n2cnc(-c3ccc(F)cc3)c2-c2ccnc(N)n2)CC(C)(C)N1 | 3.58% | 1.4% | 3.8% | 0.62% | 2.53% | 1.24% | 2.55% | 0.98% | 2.76% | 1.34% | 1.6% | 1.54% | 1.8% | 1.07% | 1.93% | 1.45% | 2.77% | 1.16% | 1.53% | 0.66%
N#Cc1cccc(Nc2ncc(-c3ccccc3)o2)c1 | 2.25% | 1.91% | 1.02% | -0.54% | 3.32% | 0.03% | 1.45% | 1.09% | 2.62% | 0.04% | 0.71% | 2% | 6.5% | 0.19% | 3.79% | 0.02% | 1.64% | 1.14% | 1.32% | -0.19%
NS(=O)(=O)c1cccc(N/C=C2\C(=O)Nc3ccccc32)c1 | 11% | 5% | 9.04% | 3.34% | 4.68% | 1.91% | 7.34% | 1.79% | 2.25% | 1.58% | 3.96% | 2.91% | 5.46% | 3.72% | 17.6% | 2.42% | 15.2% | 5.57% | 26.2% | 4.77%
COc1ccc(-c2nn3ncccc3c2-c2ccnc(Nc3ccc(F)c(F)c3)n2)cc1 | 5.42% | 4.4% | 5.09% | 2.68% | 3.58% | 5.81% | 5.3% | 3.54% | 8.39% | 1.21% | 1.15% | 3.85% | 6.06% | 4.22% | 7.89% | 4.49% | 7.14% | 2.96% | 2.69% | 1.78%
COc1ccc2ncn(-c3cc(O[C@H](C)c4ccccc4C(F)(F)F)c(C(N)=O)s3)c2c1 | 1.77% | -0.52% | 0.07% | 0.03% | 1.49% | 0.1% | 0.7% | -0.2% | -0.15% | 0.72% | 0.18% | -0.01% | -0.4% | 0.85% | 3.85% | 1.38% | 6.99% | 0.69% | 2.5% | 1.31%
CN1CCN(Cc2ccc(-c3cc4ncnc(Nc5ccc(OCc6cccc(F)c6)c(Cl)c5)c4s3)o2)CC1 | 4.28% and 7.23% | 2.56% and 5.35% | 4.4% and 6.3% | 2.05% and 4.47% | 1.78% and 7.9% | 0.82% and 2.4% | 0.79% and 5.44% | 1.82% and 3.39% | 1.45% and 5.71% | 1.65% and 1.83% | 2% and 0.89% | 1.84% and 3.91% | 2.16% and 8.24% | 0.86% and 2.44% | 3.31% and 6.74% | 0.78% and 2.19% | 4.15% and 7.1% | 2.32% and 1.76% | 3.34% and 4.93% | 1.22% and 1.16%
O=C(O[C@H]1CN[C@H](C#Cc2cc3ncnc(Nc4ccc5c(cnn5Cc5ccccc5)c4)c3s2)C1)N1CCOCC1 | 1.12% | 0.01% | 1.45% | -0.48% | -0.54% | -0.72% | 0.09% | -0.58% | -0.71% | -2.14% | -2.07% | -1.02% | -1.36% | -1.77% | -0.14% | 0.74% | 1.52% | -0.5% | -1.02% | -1.39%
Fc1cccc(COc2ccc(Nc3ncncc3C#Cc3ccccc3)cc2Cl)c1 | 6.54% | 6.12% | 5.73% | 3.8% | 4.39% | 3.39% | 3.87% | 2.56% | 5.39% | 1.15% | 1.47% | 3.76% | 7.12% | 3.37% | 6.51% | 1.92% | 4.01% | 3.21% | 2.81% | 1.21%

Source: ChEMBL document CHEMBL1961873, “Compounds: GSK PKIS; Assays: Nanosyn kinase panel” (2012)
